Screening results (PubChem BioAssay)
The list is not random: actives were taken first. Their share in the collection is about 3.5%.
TEAD-YAP inh: TEAD-YAP interaction inhibition; HEK-TIYL cells, TEAD-Gal4/YAP UAS-luciferase luminescence; 640,000 tested, 1.4% active; inhibition, % at 9.12 µM; in the data active = inhibition above about 32%;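 note: 0% = median of test compound wells and 100% = reference inhibitor wells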
GPR151 activ: activates the human receptor GPR151; 650,000 tested, 1% active; AID 1508602; PathHunter beta-arrestin GPR151 cells, luminescence; activation, % at 11.2 µM; in the data active = activation above about 4.9%;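 note: 0% = median of compound wells and 100% = cells with positive control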
Target sequence (Q8TDV0 whole entry, looked up): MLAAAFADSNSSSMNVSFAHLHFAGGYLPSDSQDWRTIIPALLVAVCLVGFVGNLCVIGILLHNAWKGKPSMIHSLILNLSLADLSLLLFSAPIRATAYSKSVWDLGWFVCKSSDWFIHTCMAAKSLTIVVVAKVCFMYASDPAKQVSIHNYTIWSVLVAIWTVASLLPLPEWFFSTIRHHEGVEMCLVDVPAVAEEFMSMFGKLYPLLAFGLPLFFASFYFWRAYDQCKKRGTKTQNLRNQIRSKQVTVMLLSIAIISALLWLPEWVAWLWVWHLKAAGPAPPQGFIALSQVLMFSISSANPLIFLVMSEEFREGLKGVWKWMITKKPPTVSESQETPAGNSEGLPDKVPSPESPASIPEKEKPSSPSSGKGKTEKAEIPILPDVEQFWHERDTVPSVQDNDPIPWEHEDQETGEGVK
MITF inh: inhibitors of human MITF. O75030. AlphaScreen MITF homodimerization, bead proximity signal. inhibition, % at 2.6 µM. 650,000 tested, 0.91% active. AID 1259374; in the data active = inhibition above about 50%;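 note: 0% = vehicle wells with protein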
FBW7 act: human FBW7 E3 ligase activation, primary screen | Q969H0 | AlphaScreen FBW7–phospho-cyclin E peptide binding, activator screen | normalized activity (activation), % at 26.1 µM | 650,000 tested, 0.13% active | AID 1259310; in the data active = normalized activity above about 1.9%;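 note: purified mutant Fbw7 with reduced substrate affinity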
MITF inh conf: confirmation of human MITF inhibitors; shares compounds with MITF inh; AlphaScreen MITF homodimerization, biotin/His-MITF beads; inhibition, % at 2.6 µM; 4,700 tested, 16% active;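 active = inhibition above a cutoff derived from the DMSO control wells, cut at about 28% in these data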;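 note: 0% = MITF dimer wells with DMSO only; inhibitors lower the bead chemiluminescence by keeping MITF from dimerizing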
AS interf DR: AlphaScreen optical interference, dose response counter-screen. shares compounds with MITF inh. AlphaScreen optical interference counterscreen, cell-free. IC50, µM. 480 tested, 6% active. AID 1259373; call rule not given here
AlphaScreen intf2: AlphaScreen optical interference, counter-screen; shares compounds with MITF inh; LysRS AlphaScreen counterscreen, signal interference, triplicate; inhibition, % at 2.6 µM; 4,700 tested, 7.6% active; AID 1259376;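 active = inhibition above a cutoff derived from the DMSO control wells, cut at about 30% in these data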
The depositor's hits bear a star; / = no result shown; ! = not confirmed by another sample.

SMILES	TEAD-YAP inh	GPR151 activ	MITF inh	FBW7 act	MITF inh conf	AlphaScreen intf2	others
CC1CCN(Cc2cc([N+](=O)[O-])c(O)c3ncccc23)CC1	-5	-1	42	-1	/	/
COc1ccc(Nc2nnc(SCC(=O)c3c(C)[nH]c4ccccc34)s2)cc1	-18	-1	-1	0	/	/
Oc1ccc(Cl)cc1/C=N/Nc1nnc2c(n1)[nH]c1ccccc12	-9	1	3	0	/	/
O=C(/C=C/c1ccccc1)NCc1ccc(Cl)cc1	-2	0	52*	0	4	-2
CCOc1ccc(CN2CCN(C3CCC(C)CC3)CC2)cc1 (centres undefined)	3	0	71*	0	3	9
COc1ccc(CC(=O)NNC(=O)C(C)Oc2ccc(Cl)cc2Cl)cc1OC (centres undefined)	6	0	-10	1	/	/
Cc1ccc(C(=O)N/C(=C\c2ccco2)C(=O)NCCCn2ccnc2)cc1	-8	0	74*	0	38*	53*
COC(=O)c1c(NC(=O)/C=C/C(=O)O)sc2c1CCN(C(C)=O)C2	5	0	83*	0	13	5
COCCCN1C(=O)c2ccccc2CC1(C)C(=O)NC1CCCCCCC1 (centres undefined)	2	2	2	0	/	/
O=C1CC(N2CCN(S(=O)(=O)c3ccccc3F)CC2)C(=O)N1c1ccccc1F (centres undefined)	1	-1	79*	0	-14	4
O=C(Cc1ccccc1)Nc1ccc(-c2nc3cccnc3s2)cc1	-17	0	8	0	/	/
O=C(NCc1ccccc1Cl)NC12CC3CC(CC(C3)C1)C2	-10	0	-9	0	/	/
c1ccc2c(c1)OCC(CNc1ncnc3[nH]ncc13)O2 (centres undefined)	1	1	3	0	/	/
C=CCN1C(=O)/C(=C/c2ccco2)S/C1=N/S(=O)(=O)c1ccc(Cl)cc1	-12	2	87*	0	13	17
O=S(=O)(CCN1CCCCC1)Oc1ccccc1	-7	-1	58*	0	7	19
CCN(CC)c1ccc(NC(=O)C2CC3CCCN3C23C(=O)N(C)c2ccccc23)c(C)c1 (centres undefined)	-6	0	5	0	/	/
CC(C)Cc1cc(C(=O)Nc2cccnc2Cl)no1	-10	0	-6	0	/	/
CCN(CC)c1ccc2cc(C(N)=O)c(=Nc3cccc(C#N)c3)oc2c1	0	-1	7	0	/	/
O=C1OC(c2ccccc2)=N/C1=C/c1cc2ccccc2nc1N1CCOCC1	2	-1	56*	0	6	13
CCCCCCn1c(N2CCN(c3ccccc3)CC2)nc2c1c(=O)n(C)c(=O)n2C	-3	2	6	0	/	/
COc1cc(OC)c(/C=N/N2CCN(Cc3cccc4ccccc34)CC2)c(OC)c1	13	1	12	-1	/	/
CC1=C(C(=O)N2CCC(CCC(=O)N(C)Cc3ccccc3)CC2)OCCO1	-12	-1	-1	0	/	/
COc1ccc(NC(=O)c2ccccc2)cc1	-26	-9	-11	0	/	/
CCN1CCN(CCOc2cccc(C(F)(F)F)c2)CC1	2	0	61*	0	1	11
CN(C)c1ccc(N=c2cc(-c3ccccc3)cc(-c3ccccc3)s2)cc1	-3	-2	54*	0	12	17
SMILES	TEAD-YAP inh	GPR151 activ	MITF inh	FBW7 act	MITF inh conf	AlphaScreen intf2	others
CN(C)CCS(=O)c1cc(-c2cn[nH]c2)ccc1NC(=O)[C@@H]1Cc2cc(F)ccc2CN1 (some centres undefined)	1	0	75*!	1.9*!	68*	8	AS interf DR=>6.5
Brc1c(OCCn2ccnc2)ccc2ccccc12	17	2	57*	0	-9	18
Cc1ccc(Cn2c(CN(C)Cc3ccccc3)nc3c2c(=O)n(C)c(=O)n3C)cc1	-5	0	-18	0	/	/
COCCCNC(=S)NNC(=O)c1ccccn1	12	1	114*	-1	113*	100*
O=C(NCc1cccs1)c1ccc(OCc2ccc3ccccc3n2)cc1	-20	0	4	0	/	/
COc1cc(OC)c(OC)cc1CN1CCN(C2CCCCC2)CC1	5	1	67*	0	-2	-7
COc1ccc(/C=N/NS(=O)(=O)c2ccccc2)cc1CSc1ccccn1	-6	0	10	0	/	/
CCOc1ccccc1CN1CCC(C(=O)NCCN2CCOCC2)CC1	1	0	52*	0	4	16
CC1CCN(Cc2c(F)cccc2F)CC1	-11	4	63*	0	-3	2
Cc1ccccc1NC(=O)N1CCC(Cn2cnc3ccccc32)CC1	-7	-1	-8	0	/	/
Cc1nnc(SCC(=O)N2CCCC2)s1	-2	-2	2	0	/	/
COc1cccc(CN2CCN(Cc3ccccc3C)CC2)c1OC	-3	-1	77*	0	5	12
COc1ccc2c(C)cc(N3CCCN(C)CC3)nc2c1	8	1	62*	0	-2	-3
c1cc2c(cc1CN1CCN(C3CCCCCC3)CC1)OCO2	1	0	65*	1	-2	4
FC(F)(F)c1cccc(-n2cc(-c3ccccc3)c3c(N4CCN(c5ccccc5)CC4)ncnc32)c1	7	0	14	0	/	/
O=[N+]([O-])c1cccc(P(=O)(O)c2cccc([N+](=O)[O-])c2)c1	1	-1	16	0	/	/
c1ccc(N2CCCC2=Nc2ccncc2)cc1	-2	0	68*	0	6	11
Cc1nc(N2CCN(C(=O)c3ccccc3)CC2)c2oc3ccccc3c2n1	-9	2	2	0	/	/
CCCN(CCO)Cc1c(F)cccc1Cl	-2	1	56*	0	-7	-9
COc1ccc(CCNc2nc(NCCCN3CCCC3=O)nc3c2ncn3-c2ccsc2)cc1	7	-2	16	0	/	/
CN(C)CCN(C)Cc1ccccc1[N+](=O)[O-]	-2	-1	76*	0	10	17
O=C(c1ccc(F)cc1)N1CCN(Cc2ccccc2Br)CC1	7	1	50	0	/	/
Cc1ccc(S(=O)(=O)N2CCN(Cc3cccc4ccccc34)CC2)cc1	-4	-2	44	0	/	/
COc1ccc2c(c1)CC(C(=O)Nc1ccc(-c3cn[nH]c3)cc1C(=O)N(C)OC)CO2 (centres undefined)	-8	-3	51*	0	51*	13	AS interf DR=>6.5
O=C(O)c1ccccc1N=Nc1ccc(O)c2ncccc12	-9	0	34	0	/	/
Cc1noc(C)c1C(=O)NC1=NCCS1	-2	-1	57*	0	6	8
COc1cc(Nc2ccc(-n3cc(CC(=O)NCCN4CCOCC4)c4ccccc43)nn2)cc(OC)c1OC	-6	-1	25	0	/	/
OC(CNC1CCN(Cc2ccccc2)C1)COCc1ccccc1Cl (centres undefined)	6	-1	55*	0	-9	0
